Hits are enriched below; roughly 7.9% of the tested compounds scored in any of these assays.
KB-3-1 tox: KB-3-1 parental cell cytotoxicity | KB-3-1 viability, CellTiter-Glo ATP luminescence, 72 h | Potency, µM (top dose mostly 46.1 µM), usual class: cytotoxic | 400,000 tested, 1.4% active; also: % is scaled to controls: 0 for no effect and ±100 for the full control effect; nearly all actives have a fitted effect of over 60% in size
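72 h, 37 °C compound treatment of KB-3-1 parental cells; CellTiter-Glo added, 10 min, luminescence read. Data corrected against DMSO-only plates and normalized before curve fitting.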
SW480 rerep: DNA re-replication induction in SW480 cells; 340,000 tested, 1.8% active; SW480 DNA re-replication, Hoechst DNA content imaging, 48 h; Potency, µM (doses to about 46.1 µM), without a hit: at the highest dose re-replication activation, hits mostly activators; also: % of control where 0% means no effect; nearly all actives have a fitted effect of over 55% in size
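Hoechst fluorescence of nuclei (405 nm excitation, 500-530 nm emission) measured by plate-scanning imager after 48 hr compound exposure at 37 C; re-replication scored as increased number of nuclei with elevated intensity.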
HT1080NT lethal: kills 2HG-producing HT-1080-NT fibrosarcoma cells; HT-1080-NT fibrosarcoma viability, CellTiter-Glo ATP luminescence, 48 h; Potency, µM (doses to about 46.1 µM), for the others: top-dose activity, negative = less viability, actives largely listed as cytotoxic; 360,000 tested, 1.6% active; AID 686970;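 also: NT is the 2HG producing partner of a matched IDH1 knockdown line; 0% = DMSO-treated cells and -100% = media-only wells without cells; nearly all actives have a fitted effect of over 55% in size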
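Viability of the 2HG-overproducing fibrosarcoma line after 48 hours of compound exposure at 37 degrees C was determined by luminescence with CellTiter-Glo, and concentration-effect curves were then fitted and categorized.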
KB-V1 cytotox: kills drug-selected multidrug resistant KB-V1 cells; 400,000 tested, 3.4% active; Potency, µM (doses to about 46.1 µM), most hits filed as cytotoxic; KB-V1 MDR cells viability, CellTiter-Glo, 72 h; also: % is scaled to controls: 0 for no effect and ±100 for the full control effect; nearly all actives have a fitted effect of over 60% in size
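KB-V1, DMEM (no phenol red) + 10% FBS; cpd pin-transferred, titration series; 72 h, 37 degrees C; CellTiter-Glo, luminescence. Data normalized, curve-fit.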
HT1080 IDH1KD tx: HT-1080 IDH1 knockdown cell toxicity (counter line); HT-1080 IDH1 knockdown viability, ATP luminescence, 48 h; Potency, µM (top dose mostly 46.1 µM), without a hit: at the top dose activity, negative = toxicity, most hits filed as cytotoxic; 360,000 tested, 2% active; AID 686971;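 also: 0% = DMSO wells and -100% = cell-free medium wells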
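In this qHTS, HT-1080 cells depleted of IDH1 are exposed for 48 h at 37 °C to compound titrations. Toxicity is scored from CellTiter-Glo luminescence, with DMSO as full viability and medium alone as none.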
MCF10A rereplic: inducers of DNA re-replication in MCF 10A breast cells; Potency, µM (series often up to 46.1 µM), without a hit: at the top dose activity, positive = re-replication, hits mostly activators; MCF 10A DNA re-replication, Hoechst nuclear intensity, 48 h; 350,000 tested, 2.9% active; AID 624296; also: % of control where 0% means no effect; nearly all actives have a fitted effect of over 50% in size
Numbers without * were called inactive; i = inactive; ? = inconclusive; . = not tested or not shown. Calls follow the shape of the dose curve; as a rule, active = well fitted curve in the direction sought with a large enough effect; inconclusive = small, poorly fitted or top-dose-only effect, or another doubt; inactive = no such curve, though single readings can be large; an effect the other way counts as inactive or inconclusive. Potency is read from the fitted curve at half-maximal effect.

SMILES | KB-3-1 tox | SW480 rerep | HT1080NT lethal | KB-V1 cytotox | HT1080 IDH1KD tx | MCF10A rereplic
C/C(Cn1nnc([N+](=O)[O-])n1)=N\NC(=O)c1ccc(O)cc1O | i | 13% | 23µM* | i | 18µM* | 4%
Cc1cc(C)nc(-n2nc(C)cc2NC(=O)CNCc2ccccc2)n1 | i | -4% | 1% | ? | -4% | 11%
COc1ccc(NS(=O)(=O)c2ccc(N3CCCC3=O)cc2)cn1 | ? | 21µM* | 15µM* | ? | 18µM* | 10µM*
COCCN1C(=O)CN(S(C)(=O)=O)CC1(C)C(=O)Nc1ccc2c(c1)OCCO2 (stereo not given) | i | . | -2% | i | 17% | .
O=S(=O)(Oc1ccccc1)c1ccc(Cl)c(Cl)c1 | i | -9% | 25% | ? | 20% | -15%
Cc1cccc(OCc2nnc(SCC(=O)c3cccs3)n2C)c1C | i | 3% | 0% | 16µM* | -23% | 2%
Cc1ccc(S(C)(=O)=O)cc1C(=O)N1CC(C(N)=O)Oc2ccccc21 (stereo not given) | i | -65% | 23% | i | 23% | 0%
Cc1cc(Nc2cc(Cl)nc(Sc3ccc(NC(=O)C4CC4)cc3)n2)n[nH]1 | 1.6µM* | 21µM* | . | i | . | 34%
CC1(c2ccccc2)CC(C)(C)n2c(O)c(C3=NC(=S)NC3=O)c3cccc1c32 (stereo not given) | ? | 16% | 1% | 12µM* | -1% | 8%
CCOC(=O)c1ccccc1NC(=O)C1CC(=O)N(C(C)(C)C)C1 (stereo not given) | i | -35% | 0% | i | -2% | 1µM*
N/N=C1\CCCc2c1[nH]c1ccc([N+](=O)[O-])cc21 | ? | ? | 11% | 4.6µM* | 7% | -14%
O=C(/C=C/c1cccc([N+](=O)[O-])c1)c1ccc([N+](=O)[O-])o1 | ? | ? | 5.8µM* | i | 5.8µM* | 1.6µM*
COC(=O)Cc1c(C)c2cc3c(c(C)c2oc1=O)OCN(CCc1ccc(F)cc1)C3 | i | . | . | i | . | .
N#CCN(C(=O)COC(=O)CCCNC(=O)c1ccc(Cl)cc1)c1ccccc1 | i | -7% | 6% | 21µM* | -3% | 0%
C[C@H](CO)N1C[C@H](C)[C@@H](CN(C)C(=O)Nc2ccccc2)Oc2c(NS(=O)(=O)c3cn(C)cn3)cccc2C1=O | i | 0% | 3% | i | -6% | ?
COc1ccc(Cn2c(SCc3cc(C)ccc3C)nc3cc(OC)c(OC)cc3c2=N)cc1 | ? | ? | ? | 11µM* | ? | 3.7µM*
COc1ccc(Cn2c(SCc3ccc(C)cc3)nc3cc(OC)c(OC)cc3c2=N)cc1Cl | ? | ? | 21µM* | ? | 23µM* | 4.1µM*
Cc1cccc(N=C2NC(=O)/C(=C/c3cccn3C)S2)c1 | ? | ? | -16% | 5.8µM* | -28% | ?
COc1cc(Cl)ccc1OCc1cc(C(=O)N2C[C@H]3CC[C@H]2C3)no1 | i | -4% | 6% | i | 8% | 1%
CCOC(=O)C1CCN(c2nc3c(S(=O)(=O)c4ccc(Br)cc4)nnn3c3ccsc23)CC1 | i | . | . | i | . | .
Cc1cc(C(=O)O)ccc1-c1ccc(/C=C2\NC(=O)N(Cc3ccc(F)cc3)C2=O)o1 | i | 9.2µM* | 1% | i | 1% | 3.7µM*
Cn1nc(-c2ccccc2F)c2cc(C(=O)NCc3ccccc3Cl)sc21 | i | . | . | i | . | .
CN(C)c1ccc(-c2c3ccccc3nc3ccccc23)cc1 | ? | . | . | i | . | .
CCOc1ccc(/C=N/NC(=O)c2[nH]ncc2Br)c(O)c1 | i | ? | 7.3µM* | ? | 5.2µM* | ?
Cc1ccc(/C=C2\SC(=S)N(CCC(=O)N3CCCCC3)C2=O)cc1 | ? | -4% | 4% | i | 2% | 1%
CCc1ccc(NC(=O)CSc2nc(C)c(C(=O)Nc3ccccc3)c(-c3ccc(OC)c(OC)c3)c2C#N)cc1 | i | . | . | i | . | .
CCCc1nc2ccccc2n1Cc1ccccc1OC | ? | -1% | ? | 15µM* | -2% | 4%
CC(=O)Nc1ccc(S(=O)(=O)Oc2ccc(N3C(=O)C4CCCCC4C3=O)cc2)cc1 (stereo not given) | ? | -16% | -17% | 18µM* | -12% | 9%
CCOc1ccccc1N1CCN(Cc2cn[nH]c2-c2ccc(F)cc2)CC1 | i | 0% | -7% | i | -29% | ?

Screening results (PubChem BioAssay)
